# Measurements reported in PubChem BioAssay AID1159580 (chemical genetic matrix, 2015).
# The whole screen tested about 5,500 compounds, of which about 2,000 (36%) were called active. Roughly 18% stayed inconclusive and do not appear here. The list shows a part of the results. A number with no mark means an inactive call. Rule as the data show it: active = normalized growth mostly below about 0.91 (no sharp cut-off); inconclusive = no clear call, values can overlap the other calls; inactive = mostly above about 0.92.
# Assay: chemical genetic growth profiling, strain panel (AID 1159580);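 also: tested at 20 µM; growth read once vehicle control cultures reached saturation at 30 °C; 1 = growth at the plate median or of vehicle wells; lower values mean less growth of the strain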
# Conditions: S. cerevisiae deletion strains, growth OD
compound,measurement,setting,value
COc1ccc(-c2coc3cc(O)ccc3c2=O)c(O)c1O,normalized growth,"locus YAL021C, strain ccr4, hits give low values",0.817 (active)
same,normalized growth,"locus YAL026C, strain drs2, hits give low values",0.818 (active)
same,normalized growth,"locus YAL030W, strain snc1, hits give low values",0.874 (active)
same,normalized growth,"locus YBL061C, strain skt5, hits give low values",0.825 (active)
same,normalized growth,"locus YBR009C, strain hhf1, hits give low values",0.955
same,normalized growth,"locus YBR023C, strain chs3, hits give low values",0.877 (active)
same,normalized growth,"locus YBR171W, strain sec66, hits give low values",0.984
same,normalized growth,"locus YBR231C, strain swc5, hits give low values",0.837 (active)
same,normalized growth,"locus YBR279W, strain paf1, hits give low values",0.893 (active)
same,normalized growth,"locus YCL011C, strain gbp2, hits give low values",0.898 (active)
same,normalized growth,"locus YCL016C, strain dcc1, hits give low values",0.94
same,normalized growth,"locus YCL061C, strain MRC1, hits give low values",0.925
same,normalized growth,"locus YCL069W, strain vba3, hits give low values",0.979
same,normalized growth,"locus YCR088W, strain abp1, hits give low values",0.971
same,normalized growth,"locus YDL005C, strain med2, hits give low values",0.979
same,normalized growth,"locus YDL040C, strain nat1, hits give low values",0.999
same,normalized growth,"locus YDR001C, strain nth1, hits give low values",0.976
same,normalized growth,"locus YDR069C, strain doa4, hits give low values",0.762 (active)
same,normalized growth,"locus YDR137W, strain rgp1, hits give low values",1.06
same,normalized growth,"locus YDR159W, strain sac3, hits give low values",1.05
same,normalized growth,"locus YDR195W, strain ref2",0.992
same,normalized growth,"locus YDR297W, strain sur2, hits give low values",0.898 (active)
same,normalized growth,"locus YDR334W, strain swr1, hits give low values",0.872 (active)
same,normalized growth,"locus YDR335W, strain msn5, hits give low values",0.948
same,normalized growth,"locus YDR392W, strain spt3, hits give low values",0.869
same,normalized growth,"locus YEL003W, strain gim4, hits give low values",0.977
same,normalized growth,"locus YEL037C, strain rad23, hits give low values",0.969
same,normalized growth,"locus YEL061C, strain CIN8 (second series), hits give low values",0.963
same,normalized growth,"locus YER015W, strain faa2, hits give low values",0.737 (active)
same,normalized growth,"locus YER016W, strain bim1, hits give low values",0.94
same,normalized growth,"locus YER111C, strain swi4, hits give low values",0.933
same,normalized growth,"locus YER155C, strain BEM2 (second series), hits give low values",0.944
same,normalized growth,"locus YFR010W, strain ubp6, hits give low values",0.873 (active)
same,normalized growth,"locus YGL167C, strain pmr1, hits give low values",0.979
same,normalized growth,"locus YGL173C, strain kem1, hits give low values",0.671 (active)
same,normalized growth,"locus YGL227W, strain vid30, hits give low values",0.989
same,normalized growth,"locus YGL240W, strain doc1, hits give low values",0.964
same,normalized growth,"locus YGL253W, strain hxk2, hits give low values",0.881 (active)
same,normalized growth,"locus YHR013C, strain ard1, hits give low values",0.861
same,normalized growth,"locus YHR027C, strain rpn1, hits give low values",0.669 (active)
same,normalized growth,"locus YHR030C, strain SLT2, hits give low values",1.02
same,normalized growth,"locus YHR079C, strain IRE1, hits give low values",1.02
same,normalized growth,"locus YHR142W, strain chs7, hits give low values",0.86 (active)
same,normalized growth,"locus YJL092W, strain hpr5, hits give low values",0.975
same,normalized growth,"locus YJL095W, strain BCK1 (second series), hits give low values",0.952
same,normalized growth,"locus YJL095W, strain BCK1, hits give low values",1.01
same,normalized growth,"locus YJL115W, strain asf1, hits give low values",0.968
same,normalized growth,"locus YJL129C, strain trk1, hits give low values",1.03
same,normalized growth,"locus YJL154C, strain vps35, hits give low values",0.988
same,normalized growth,"locus YJL164C, strain tpk1, hits give low values",0.863 (active)
same,normalized growth,"locus YJL166W, strain qcr8, hits give low values",0.817 (active)
same,normalized growth,"locus YJR066W, strain TOR1, hits give low values",0.927
same,normalized growth,"locus YKL160W, strain elf1, hits give low values",0.902 (active)
same,normalized growth,"locus YKR026C, strain gcn3, hits give low values",0.995
same,normalized growth,"locus YKR091W, strain srl3, hits give low values",0.991
same,normalized growth,"locus YLL001W, strain dnm1, hits give low values",0.971
same,normalized growth,"locus YLL026W, hits give low values",0.98
same,normalized growth,"locus YLL041C, strain sdh2, hits give low values",0.968
same,normalized growth,"locus YLR027C, strain aat2, hits give low values",0.93
same,normalized growth,"locus YLR113W, strain HOG1, hits give low values",1.01
same,normalized growth,"locus YLR221C, strain rsa3, hits give low values",0.92
same,normalized growth,"locus YLR258W, strain gsy2, hits give low values",0.947
same,normalized growth,"locus YLR262C, strain YPT6 (second series), hits give low values",0.743 (active)
same,normalized growth,"locus YLR320W, strain mms22, hits give low values",0.905
same,normalized growth,"locus YLR342W, strain FKS1, hits give low values",0.753 (active)
same,normalized growth,"locus YLR357W, strain rsc2, hits give low values",0.749 (active)
same,normalized growth,"locus YLR370C, strain arc18, hits give low values",0.916
same,normalized growth,"locus YLR384C, strain iki3, hits give low values",0.998
same,normalized growth,"locus YML120C, strain ndi1, hits give low values",1
same,normalized growth,"locus YMR058W, strain fet3, hits give low values",0.333 (active)
same,normalized growth,"locus YMR125W, strain sto1, hits give low values",1.01
same,normalized growth,"locus YMR129W, hits give low values",0.967
same,normalized growth,"locus YMR205C, strain PFK2, hits give low values",0.971
same,normalized growth,"locus YMR231W, strain pep5, hits give low values",0.937
same,normalized growth,"locus YNL071W, strain lat1, hits give low values",0.955
same,normalized growth,"locus YNL183C, strain NPR1, hits give low values",0.965
same,normalized growth,"locus YNL209W, strain ssb2, hits give low values",0.633 (active)
same,normalized growth,"locus YNL248C, strain rpa49, hits give low values",0.939
same,normalized growth,"locus YNL322C, strain KRE1 (second series), hits give low values",0.974
same,normalized growth,"locus YNR049C, strain mso1, hits give low values",0.982
same,normalized growth,"locus YOR001W, strain rrp6, hits give low values",0.988
same,normalized growth,"locus YOR070C, strain gyp1, hits give low values",0.943
same,normalized growth,"locus YOR080W, strain dia2, hits give low values",0.986
same,normalized growth,"locus YOR083W, strain WHI5, hits give low values",0.866 (active)
same,normalized growth,"locus YOR106W, strain vam3, hits give low values",0.542 (active)
same,normalized growth,"locus YOR231W, strain MKK1, hits give low values",1.04
same,normalized growth,"locus YOR265W, strain rbl2, hits give low values",0.918 (active)
same,normalized growth,"locus YOR270C, strain vph1, hits give low values",0.96
same,normalized growth,"locus YOR290C, strain snf2, hits give low values",0.961
same,normalized growth,"locus YPL051W, strain arl3, hits give low values",0.686 (active)
same,normalized growth,"locus YPL078C, strain atp4, hits give low values",0.991
same,normalized growth,"locus YPL106C, strain sse1, hits give low values",0.813 (active)
same,normalized growth,"locus YPL240C, strain hsp82, hits give low values",0.975
same,normalized growth,"locus YPL256C, strain CLN2, hits give low values",1.02
